Laboratory results from ChEMBL document CHEMBL1857833, “Screening and optimization of specific chemical series against human African Trypanosomiasis (HAT)”.
Hit rate of the full screen: of about 4,400 compounds, about 390 (8.9%) showed an effect of 50% or more. This excerpt belongs to a sample that is enriched for strong results.

Test system: Trypanosoma brucei
Experiment: DNDI: Inhibition of Human African Trypanosomiasis, SBRI 427, in vitro at 2 ug.mL-1
Type: functional

| Structure (SMILES) | % inhibition [%] |
| --- | --- |
| Cc1ccc(/C(=N/O)N2CC2C)c(Oc2cccc(C(C)C)c2)n1 (stereo not given) | -6 |
| CC1CN1/C(=N\O)c1ccc(Oc2ccc3ccccc3c2)nc1 (stereo not given) | 8 |
| COc1ccc(OC)c(CCNCc2coc(-c3ccc(C)cc3)n2)c1 | 7 |
| COc1ccc(OC)c(CCNCc2coc(-c3ccc(C(C)(C)C)cc3)n2)c1 | 74 |
| Cc1cc(C)cc(Oc2ccc(/C(=N/O)N3CC3C)cn2)c1 (stereo not given) | 3 |
| COc1ccc(-c2nc(CNCCc3cc(OC)ccc3OC)co2)cc1 | 7 |
| COc1ccc(Oc2nc(C)ccc2/C(=N/O)N2CC2C)cc1 (stereo not given) | 14 |
| COc1ccc(OC)c(CCNCc2coc(-c3ccccc3C)n2)c1 | 11 |
| Cc1ccc(/C(=N/O)N2CC2C)c(Oc2cccc3ccccc23)n1 (stereo not given) | 12 |
| CC1CN1/C(=N\O)c1ccc(Oc2ccc3oc4ccccc4c3c2)nc1 (stereo not given) | 68 |
